Results as given in PubChem BioAssay (NCI).
Compounds without any hit were thinned out: in the full panel of roughly 83,000, 20% have a hit.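 Cell lines were cultured in 96-well plates, exposed to a single compound concentration, and assessed for percent growth 48 hours later.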 A number with no mark means an inactive call. Active and inactive are the calls of the source. Rule for the calls: active = growth percent below 10; inactive = the rest.

Experiments:
Assay in all cases: NCI-60 one-dose screen, 48 h (100 = growth as untreated, 0 = no growth, -100 = all killed)
Conditions in all cases: 10 µM unless noted
DU-145 prostate = test system: DU-145 prostate
K-562 leukemia = test system: K-562 leukemia
MALME-3M melanoma = test system: MALME-3M melanoma
MDA-MB-231 breast = test system: MDA-MB-231 breast
RXF 393 renal = test system: RXF 393 renal
SF-268 CNS = test system: SF-268 CNS
SF-295 CNS = test system: SF-295 CNS
SF-539 CNS = test system: SF-539 CNS
UACC-257 melanoma = test system: UACC-257 melanoma
M14 melanoma = test system: M14 melanoma

O=C1NC(=O)C(c2coc3cc(Br)ccc23)=C1c1c[nH]c2ccccc12
growth (DU-145 prostate): 65.1%
growth (K-562 leukemia): 11.5%
growth (MALME-3M melanoma): 66.2%
growth (MDA-MB-231 breast): 59.4%
growth (RXF 393 renal): 75.3%
growth (SF-268 CNS): 43.1%
growth (SF-295 CNS): 71.1%
growth (SF-539 CNS): 64.7%
growth (UACC-257 melanoma): 72%
growth (M14 melanoma): 31.5%

Cc1ccc(OCCOCCOCCOc2ccc(C)n(O)c2=S)c(=S)n1O
growth (DU-145 prostate): 50.5%
growth (K-562 leukemia): 18.9%
growth (MALME-3M melanoma): 47%
growth (MDA-MB-231 breast): 28.3%
growth (RXF 393 renal): 66%
growth (SF-268 CNS): 29%
growth (SF-295 CNS): 29.1%
growth (SF-539 CNS): 45.8%
growth (UACC-257 melanoma): 68.4%
growth (M14 melanoma): 36%

COC(=O)Cn1c2c(c3c(OC)cccc31)C(=O)c1ccccc1-2
growth (DU-145 prostate): 104%
growth (K-562 leukemia): 91.7%
growth (MALME-3M melanoma): 95.5%
growth (MDA-MB-231 breast): 98.5%
growth (RXF 393 renal): 114%
growth (SF-268 CNS): 97%
growth (SF-295 CNS): 107%
growth (SF-539 CNS): 101%
growth (UACC-257 melanoma): 101%
growth (M14 melanoma): 103%

CCN(CC)CCOc1ccc(C(=O)/C=C\c2ccc(Cl)cc2Cl)cc1
growth (DU-145 prostate): 51.7%
growth (K-562 leukemia): 3.71% (active)
growth (MALME-3M melanoma): 42.4%
growth (MDA-MB-231 breast): 32.6%
growth (RXF 393 renal): 34%
growth (SF-268 CNS): 55.2%
growth (SF-295 CNS): 63.2%
growth (SF-539 CNS): 30%
growth (UACC-257 melanoma): 3.72% (active)
growth (M14 melanoma): -37.4% (active)

Cc1ccc(NC(=O)c2cc3ccccc3cc2O)c(C)c1
growth (DU-145 prostate): 96.3%
growth (K-562 leukemia): 63.6%
growth (MALME-3M melanoma): 69.8%
growth (MDA-MB-231 breast): 97.8%
growth (RXF 393 renal): 113%
growth (SF-268 CNS): 102%
growth (SF-295 CNS): 94.1%
growth (SF-539 CNS): 78.7%
growth (UACC-257 melanoma): 86.3%
growth (M14 melanoma): 86.9%

COc1ccc(C(O)c2cc3c(N)c(C(=O)Nc4cccc5ccccc45)sc3nc2C)cc1 (stereo not given)
growth (DU-145 prostate): 1.19% (active)
growth (K-562 leukemia): 12%
growth (MALME-3M melanoma): 27.7%
growth (MDA-MB-231 breast): 13.6%
growth (RXF 393 renal): 27%
growth (SF-268 CNS): 9.53% (active)
growth (SF-295 CNS): 12.9%
growth (SF-539 CNS): 4.62% (active)
growth (UACC-257 melanoma): 35.3%
growth (M14 melanoma): 15%

c1ccc(-c2c(-c3ccccc3)[n+](Cc3ccc4ccccc4c3)cn2Cc2ccc3ccccc3c2)cc1
growth (DU-145 prostate): -96.1% (active)
growth (K-562 leukemia): -63.1% (active)
growth (MALME-3M melanoma): -82.2% (active)
growth (MDA-MB-231 breast): -79.4% (active)
growth (RXF 393 renal): -96.2% (active)
growth (SF-268 CNS): -89.1% (active)
growth (SF-295 CNS): -97.9% (active)
growth (SF-539 CNS): -88.3% (active)
growth (UACC-257 melanoma): -84% (active)
growth (M14 melanoma): -85.8% (active)

C#CCOc1cccc(Nc2ncnc3cc(NC(=O)CCl)ccc23)c1
growth (DU-145 prostate): -77.1% (active)
growth (K-562 leukemia): -43% (active)
growth (MALME-3M melanoma): -73.4% (active)
growth (MDA-MB-231 breast): -78.9% (active)
growth (RXF 393 renal): -75.6% (active)
growth (SF-268 CNS): -55.8% (active)
growth (SF-295 CNS): -92.8% (active)
growth (SF-539 CNS): -80.4% (active)
growth (UACC-257 melanoma): -43.3% (active)
growth (M14 melanoma): -56.1% (active)

CC1=C(Cl)C(=O)c2cc(C)ccc2C1=O
growth (DU-145 prostate): 115%
growth (K-562 leukemia): 102%
growth (MALME-3M melanoma): 114%
growth (MDA-MB-231 breast): 103%
growth (RXF 393 renal): 84.9%
growth (SF-268 CNS): 88%
growth (SF-295 CNS): 108%
growth (SF-539 CNS): 116%
growth (UACC-257 melanoma): 106%
growth (M14 melanoma): 112%

COc1cc(Cc2cc(-c3ccccc3)nn(Cc3ccccc3)c2=O)cc(OC)c1OC
growth (DU-145 prostate): 77.7%
growth (K-562 leukemia): 20.6%
growth (MALME-3M melanoma): 35.2%
growth (MDA-MB-231 breast): 50.1%
growth (RXF 393 renal): 31.7%
growth (SF-268 CNS): 47.4%
growth (SF-295 CNS): 31.5%
growth (SF-539 CNS): 70%
growth (UACC-257 melanoma): 32%
growth (M14 melanoma): 44.1%

CCOC(=O)CNC1=C(Cl)C(=O)N(Cc2ccc(Cl)cc2)C1=O
growth (DU-145 prostate): 113%
growth (K-562 leukemia): 106%
growth (MALME-3M melanoma): 93.9%
growth (MDA-MB-231 breast): 104%
growth (RXF 393 renal): 120%
growth (SF-268 CNS): 98.5%
growth (SF-295 CNS): 108%
growth (SF-539 CNS): 90.6%
growth (UACC-257 melanoma): 106%
growth (M14 melanoma): 105%

Cc1c(C(C)(C)O)cn2ncnc(Oc3ccc(NC(=O)Nc4ccc(Cl)c(C(F)(F)F)c4)c(F)c3)c12
growth (DU-145 prostate): 80.6%
growth (K-562 leukemia): 25.4%
growth (MALME-3M melanoma): 91.4%
growth (MDA-MB-231 breast): 73.3%
growth (RXF 393 renal): 72.4%
growth (SF-268 CNS): 63.6%
growth (SF-295 CNS): 36.4%
growth (SF-539 CNS): 41%
growth (UACC-257 melanoma): 80%
growth (M14 melanoma): 55.1%

O=c1oc2c(cc1-c1ccccc1)c[n+]([O-])c1ccccc21
growth (DU-145 prostate): 103%
growth (K-562 leukemia): 92.6%
growth (MALME-3M melanoma): 97.7%
growth (MDA-MB-231 breast): 91.8%
growth (RXF 393 renal): 94.6%
growth (SF-268 CNS): 107%
growth (SF-295 CNS): 101%
growth (SF-539 CNS): 101%
growth (UACC-257 melanoma): 100%
growth (M14 melanoma): 103%

O=c1cc(C(F)(F)F)c2cc(-c3cc4ccccc4c(=O)o3)c(O)cc2o1
growth (DU-145 prostate): 96.5%
growth (K-562 leukemia): 50%
growth (MALME-3M melanoma): 91.5%
growth (MDA-MB-231 breast): 85.7%
growth (RXF 393 renal): 86.3%
growth (SF-268 CNS): 79.2%
growth (SF-295 CNS): 89.4%
growth (SF-539 CNS): 73.3%
growth (UACC-257 melanoma): 70.6%
growth (M14 melanoma): 68%

c1ccc(-c2ccc3c(c2)C2(CCNCC2)CN3)cc1
growth (DU-145 prostate): 99%
growth (K-562 leukemia): 90%
growth (MALME-3M melanoma): 94.1%
growth (MDA-MB-231 breast): 85.1%
growth (RXF 393 renal): 112%
growth (SF-268 CNS): 87.4%
growth (SF-295 CNS): 98.6%
growth (SF-539 CNS): 97.8%
growth (UACC-257 melanoma): 119%
growth (M14 melanoma): 92.3%

O=C(c1ccc(Br)cc1)C(Br)C(c1ccc(Cl)cc1)C(c1ccccc1)[N+](=O)[O-] (stereo not given)
growth (DU-145 prostate): 97.5%
growth (K-562 leukemia): 106%
growth (MALME-3M melanoma): 86.2%
growth (MDA-MB-231 breast): 85.4%
growth (RXF 393 renal): 77.2%
growth (SF-268 CNS): 90.2%
growth (SF-295 CNS): 95.1%
growth (SF-539 CNS): 96%
growth (UACC-257 melanoma): 102%
growth (M14 melanoma): 92.8%

O=C(/C=C/c1ccccc1Cl)c1cccc(OCCCCOc2cccc(C(=O)/C=C/c3ccccc3Cl)c2)c1
growth (DU-145 prostate): 102%
growth (K-562 leukemia): 99.2%
growth (MALME-3M melanoma): 91.9%
growth (MDA-MB-231 breast): 102%
growth (RXF 393 renal): 99.6%
growth (SF-268 CNS): 106%
growth (SF-295 CNS): 104%
growth (SF-539 CNS): 101%
growth (UACC-257 melanoma): 98.2%
growth (M14 melanoma): 86.5%

Cc1cn(C)cn1
growth (DU-145 prostate): 107%
growth (K-562 leukemia): 106%
growth (MALME-3M melanoma): 96.1%
growth (MDA-MB-231 breast): 112%
growth (RXF 393 renal): 117%
growth (SF-268 CNS): 106%
growth (SF-295 CNS): 105%
growth (SF-539 CNS): 110%
growth (UACC-257 melanoma): 90.2%
growth (M14 melanoma): 103%

Cn1cc(-c2csc(-c3cn(C)c4ccccc34)n2)c2cnccc21
growth (DU-145 prostate): 29.2%
growth (K-562 leukemia): -39.2% (active)
growth (MALME-3M melanoma): -92.4% (active)
growth (MDA-MB-231 breast): -17.7% (active)
growth (RXF 393 renal): -40.7% (active)
growth (SF-268 CNS): 45.1%
growth (SF-295 CNS): -73.1% (active)
growth (SF-539 CNS): -87% (active)
growth (UACC-257 melanoma): -58.2% (active)
growth (M14 melanoma): -82.6% (active)

S=c1ccnc[nH]1
growth (DU-145 prostate): 116%
growth (K-562 leukemia): 113%
growth (MALME-3M melanoma): 123%
growth (MDA-MB-231 breast): 115%
growth (RXF 393 renal): 128%
growth (SF-268 CNS): 113%
growth (SF-295 CNS): 115%
growth (SF-539 CNS): 100%
growth (UACC-257 melanoma): 105%
growth (M14 melanoma): 96.6%
